From PubChem BioAssay AID488809 (Broad Institute, 2010)
Measured potencies and affinities stand elsewhere. Records with an inconclusive call do not appear. Unmarked numbers belong to inactive results. Activity calls are given as the source filed them. How the calls were made is not given here.

Experiment: cytotoxicity in NIH-3T3 fibroblasts, dose response, cytotoxicity control for antifungal drug resistance project, cell-based, Alamar Blue, fluconazole, dry powder (AID 488809)
Conditions: NIH-3T3 fibroblasts + fluconazole, Alamar Blue viability, 48 h; series mostly up to 26 µM

**Q.** With `CNC(=O)Cn1nc(-c2ccccc2)c2ccccc21` as the compound, how does the outcome read?
**A.** The outcome was “inactive”.

**Q.** Which outcome does the source give for `COC(=O)Cn1nc(C)c2ccccc21` here?
**A.** Its outcome is “inactive”.

**Q.** For `O=C(c1ccc(Cl)cc1)N1CCN(c2ccccn2)CC1`, which outcome is on record?
**A.** The outcome was “inactive”.

**Q.** For `COC(=O)Cn1nc(-c2ccccc2)c2cc(Cl)ccc21`, which outcome is on record?
**A.** Its outcome is “inactive”.

**Q.** With `COC(=O)Cn1nc(-c2ccc(Cl)cc2)c2ccccc21` as the compound, how does the outcome read?
**A.** The outcome was “inactive”.

**Q.** With `COC(=O)Cn1nc(-c2ccc(C)cc2)c2ccccc21` as the compound, how does the outcome read?
**A.** The outcome was “inactive”.

**Q.** For `O=C(c1ccccc1)N1CCN(c2ccnc3cc(Cl)ccc23)CC1`, which outcome is on record?
**A.** The outcome was “inactive”.

**Q.** For `O=C(O)c1nn(Cc2ccc(Cl)cc2)c2ccccc12`, which outcome is on record?
**A.** The outcome was “inactive”.

**Q.** Which outcome does the source give for `CCOC(=O)c1c2ccccc2nn1Cc1ccc(Cl)cc1` here?
**A.** The outcome was “inactive”.

**Q.** For `O=c1c2[nH]c3ccccc3c2nc2n1CCS2`, which outcome is on record?
**A.** Its outcome is “inactive”.

**Q.** For `O=C(O)c1c2ccccc2nn1Cc1ccc(Cl)cc1`, which outcome is on record?
**A.** The outcome was “inactive”.

**Q.** Which outcome does the source give for `O=C(Cn1c2ccccc2c2nc3n(c(=O)c21)CCS3)N1CCCC1` here?
**A.** The outcome was “inactive”.

**Q.** For `COc1ccc2c(c1)c1nc3n(c(=O)c1n2CC(=O)N1CCC(C)CC1)CCS3`, which activity change, negative = toxicity is on record?
**A.** Its activity change, negative = toxicity is 15.5% [at 2.6 µM].

**Q.** With `COc1ccc(OC)c2c(C)cc(N3CCN(C(=O)c4ccc(Cl)cc4)CC3)nc12` as the compound, how does the outcome read?
**A.** The outcome was “inactive”.

**Q.** For `O=C(c1ccc(Cl)cc1)N1CCN(c2ccc(Cl)cc2)CC1`, which outcome is on record?
**A.** The outcome was “inactive”.

**Q.** Which outcome does the source give for `O=C(Cn1nc(C(=O)N2CCCCC2)c2ccccc21)N1CCOCC1` here?
**A.** The outcome was “inactive”.

**Q.** For `Cc1nn(S(C)(=O)=O)c2ccccc12`, which outcome is on record?
**A.** The outcome was “inactive”.

**Q.** Which outcome does the source give for `CC1CCN(C(=O)Cn2c3ccccc3c3nc4n(c(=O)c32)CCS4)CC1` here?
**A.** The outcome was “inactive”.

**Q.** For `CCCCNC(=O)N1CCN(c2ccnc3cc(Cl)ccc23)CC1`, which outcome is on record?
**A.** The outcome was “inactive”.

**Q.** With `O=C(Cn1nc(-c2ccccc2)c2cc(Cl)ccc21)N1CCOCC1` as the compound, how does the outcome read?
**A.** The outcome was “inactive”.
